Some test systems named below: HCT-15 colon; HT29 colon; SNB-75 CNS; U251 CNS; PC-3 prostate; SK-MEL-5 melanoma; UACC-62 melanoma; LOX IMVI melanoma; SK-MEL-28 melanoma; SK-MEL-2 melanoma; EKVX NSCLC; SN12C renal; TK-10 renal; ACHN renal; CAKI-1 renal; HL-60(TB) leukemia; CCRF-CEM leukemia; SNB-19 CNS; UO-31 renal; A498 renal.
Holding throughout (assay): NCI-60 one-dose screen, 48 h (100 = growth as untreated, 0 = no growth, -100 = all killed)
Conditions in all cases: 10 µM unless noted

This is part of a sample that, as a whole, favours compounds with a hit. Of some 83,000 tested, about 20% had one in any assay.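 A percent growth of 40 corresponds to 60% growth inhibition; 0 means no net growth; -100 means all cells died. Active threshold: below 10.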 Values without a mark were called inactive. Active and inactive are the calls of the source.

Consider `CC(=O)c1cccc(S(=O)(=O)F)c1`, for which the growth in the assay on HCT-15 colon was 96.3%; with HT29 colon, 104%; with SNB-75 CNS it was 117%; in the assay with U251 CNS, 100%; in the assay on PC-3 prostate, 79%; in the assay on SK-MEL-5 melanoma, 110%. Also, the growth in the assay with UACC-62 melanoma was 103%; with LOX IMVI melanoma it was 90.1%; in the assay with SK-MEL-28 melanoma, 120%; with SK-MEL-2 melanoma, 91.9%; with EKVX NSCLC it was 98.8%; in the assay on SN12C renal it was 104%. Also, the growth was 115% with TK-10 renal; 99% in the assay on ACHN renal; 95.9% with CAKI-1 renal; 103% in the assay with HL-60(TB) leukemia; 97.9% in the assay on CCRF-CEM leukemia.
In the case of `O=[N+]([O-])c1cc(Cl)c(Cl)c([N+](=O)[O-])c1Cl`, the growth is -18.5% (active) in the assay with HCT-15 colon; 29.9% with HT29 colon; 103% in the assay on SNB-19 CNS; 78.7% in the assay with U251 CNS; 66.8% with PC-3 prostate; 79.1% in the assay with SK-MEL-5 melanoma. Further, the growth in the assay with UACC-62 melanoma was 86%; in the assay with LOX IMVI melanoma, -26.2% (active); in the assay with SK-MEL-28 melanoma, 103%; with SK-MEL-2 melanoma it was 116%; with EKVX NSCLC, 122%; with SN12C renal, 23.1%. Moreover, the growth in the assay with UO-31 renal is 5.47% (active); in the assay with TK-10 renal, 80.7%; with ACHN renal, -30.1% (active); with CAKI-1 renal it was -71.5% (active); with HL-60(TB) leukemia it was 22.2%; in the assay with CCRF-CEM leukemia, 15%.
Turning to `CCCN1C(=O)NC(=O)C(CC)(N2C(=O)c3c(F)c(F)c(F)c(F)c3C2=O)C1=O` (stereo not given), the growth in the assay on HT29 colon is -66.6% (active); in the assay on SNB-75 CNS it was -52.1% (active); in the assay with SNB-19 CNS, -94.9% (active); in the assay on U251 CNS, -48% (active); in the assay with PC-3 prostate it was -59.2% (active); with SK-MEL-5 melanoma, -91.7% (active). The growth in the assay with UACC-62 melanoma was -68.6% (active); in the assay with LOX IMVI melanoma, -55.9% (active); with SK-MEL-28 melanoma, -93.7% (active); with SK-MEL-2 melanoma, -65.2% (active); in the assay with EKVX NSCLC, -44.4% (active); with SN12C renal it was -72.7% (active). Further, the growth in the assay with UO-31 renal was -98.8% (active); with TK-10 renal, -76.4% (active); in the assay on ACHN renal, -79.4% (active); with CAKI-1 renal it was -89.9% (active); in the assay with A498 renal, -85.3% (active); in the assay with HL-60(TB) leukemia, -80.1% (active). Besides, the growth with CCRF-CEM leukemia is -56.7% (active).
Consider `CC(C)COC(=O)Cc1ccccc1`, for which the growth with HCT-15 colon was 109%; with HT29 colon it was 101%; in the assay with SNB-75 CNS, 99.9%; in the assay on U251 CNS it was 101%; in the assay on PC-3 prostate, 97.6%; in the assay on SK-MEL-5 melanoma it was 98.7%. In addition, the growth is 107% in the assay on UACC-62 melanoma; 101% with LOX IMVI melanoma; 112% in the assay on SK-MEL-28 melanoma; 113% in the assay on SK-MEL-2 melanoma; 109% in the assay with EKVX NSCLC; 94.2% with SN12C renal. Moreover, the growth in the assay on TK-10 renal is 95.3%; in the assay with ACHN renal it was 108%; with CAKI-1 renal it was 101%; with A498 renal, 81.1%; in the assay on HL-60(TB) leukemia it was 109%; with CCRF-CEM leukemia it was 95.3%.
Regarding `CO[C@H]1[C@H](O[C@@H]2C[C@@H]3C/C=C/C(=O)O[C@@H](CO)C[C@H](O)[C@@H]4C[C@H](C)[C@H](C/C=C\C=C\[C@H](C)C[C@H](C2)O3)O4)O[C@@H](C)[C@H](O)[C@H]1O`, the growth in the assay on HCT-15 colon was 47.4%; in the assay on HT29 colon it was 66.1%; with SNB-75 CNS, 56.7%; with U251 CNS, 40.3%; in the assay with PC-3 prostate, 35%; in the assay on SK-MEL-5 melanoma it was 19.2%. The growth in the assay on UACC-62 melanoma was 61.8%; with LOX IMVI melanoma, 59.7%; in the assay with SK-MEL-28 melanoma it was 76.1%; in the assay with SK-MEL-2 melanoma, 68.8%; in the assay with EKVX NSCLC it was 28.7%; with SN12C renal it was 62.6%. In addition, the growth is 32.2% with TK-10 renal; 66.4% in the assay on ACHN renal; 61.6% in the assay with CAKI-1 renal; 60.6% with A498 renal; 33.2% with HL-60(TB) leukemia; 58.7% in the assay with CCRF-CEM leukemia.
On to `CCN(CC)CCn1c(=O)n(C)c2ccccc21`, for which the growth with HCT-15 colon was 114%; in the assay with HT29 colon, 112%; in the assay on SNB-75 CNS, 97%; with U251 CNS it was 96.3%; in the assay on PC-3 prostate, 96.8%; with UACC-62 melanoma it was 109%. Besides, the growth is 98.4% in the assay with LOX IMVI melanoma; 114% in the assay with SK-MEL-28 melanoma; 109% in the assay on SK-MEL-2 melanoma; 114% with EKVX NSCLC; 108% in the assay on SN12C renal; 92.5% in the assay on UO-31 renal. Besides, the growth in the assay with TK-10 renal was 111%; in the assay with ACHN renal, 114%; with CAKI-1 renal it was 102%; in the assay on A498 renal, 104%; in the assay with CCRF-CEM leukemia it was 103%.
In the case of `CNC(=O)O/N=C(\SC)C(=O)N(C)C`, the growth with HCT-15 colon is 105%; in the assay on SNB-75 CNS, 101%; in the assay with U251 CNS, 101%; with PC-3 prostate, 85%; in the assay on SK-MEL-5 melanoma, 109%; with UACC-62 melanoma, 111%. For the same compound, the growth is 90.4% in the assay with LOX IMVI melanoma; 113% with SK-MEL-28 melanoma; 112% in the assay on EKVX NSCLC; 104% in the assay on SN12C renal; 103% in the assay on TK-10 renal; 101% with ACHN renal. The growth in the assay with CAKI-1 renal is 107%; in the assay with A498 renal it was 95.8%; in the assay on HL-60(TB) leukemia, 88.9%; with CCRF-CEM leukemia, 92.2%.
With `Nc1cccnc1`, the growth in the assay on HCT-15 colon is 111%; in the assay with HT29 colon, 103%; in the assay with U251 CNS, 103%; in the assay with PC-3 prostate, 97.9%; with SK-MEL-5 melanoma it was 112%; in the assay on UACC-62 melanoma it was 109%. The growth in the assay on LOX IMVI melanoma was 104%; in the assay on SK-MEL-28 melanoma, 117%; with EKVX NSCLC, 115%; with SN12C renal, 102%; in the assay with UO-31 renal it was 107%; in the assay with TK-10 renal it was 102%. The growth was 113% in the assay on ACHN renal; 104% in the assay on CAKI-1 renal; 112% with A498 renal; 106% in the assay on HL-60(TB) leukemia; 98.7% in the assay with CCRF-CEM leukemia.

(Values after PubChem BioAssay (NCI).)
